This is an account of results in PubChem BioAssay (EPA / NIEHS).

Calls of active or inactive are those of the source. Rule for the calls: active = hit-call score of the fitted dose curve at least 0.9, where 1 is the maximum; inactive = score below 0.9.

Read-out in this experiment: sulfotransferase 2A1 (SULT2A1), SULT2A1 (gene 6822)
The experiment is described as follows: LTEA_HepaRG_SULT2A1: Life Technologies and Expression Analysis (LTEA) Assay for sulfotransferase 2A1 (SULT2A1) using HepaRG (AID 2283531). Conditions: mRNA level, 48 h; actives raise or lower the signal. Here is the method: LTEA_HepaRG is a cell based, multiplexed-readout assay that uses HepaRG, a human liver cell line, with measurements taken at 48 hours after chemical dosing on a 96-well plate.LTEA_HepaRG_SULT2A1 is one of 102 assay component(s) measured in the LTEA HepaRG cell culture assay. It is a marker of NR mediated transport.Data from the assay component LTEA_HepaRG_SULT2A1 was analyzed into 1 endpoint. This assay endpoint, LTEA_HepaRG_SULT2A1, was analyzed with bidirectional fitting relative to DMSO as the negative control and baseline of activity. Using a type of inducible reporter, measures of mRNA induction for gain or loss-of-signal activity can be used to understand regulation of transcription factor activity. To generalize the intended target to other relatable targets, this assay endpoint is annotated to the transferase intended target family, where the subfamily is sulfotransferase.
A total of 1060 chemcials from the ToxCast library were tested in eight-point concentration-response experiments. Cell culture and cytotoxicity assays were conducted at Thermo Fisher Scientific's Custom Services facility (Madison, WI). A single lot of human HepaRG cells (Thermo Fisher Scientific, Frederick, MD) was used for the cell culture experiments. 96-well format collagen type I coated plates of human HepaRG cells were prepared using established methods. Briefly, cryopreserved HepaRG cells were thawed, plated at a density of approximately 100,000 cells/well in HepaRG Thaw, Plate, and General Purpose media (HPRG770, Thermo Fisher Scientific), and incubated for 48 hours. 0.5% DMSO was selected as vehicle control to balance the requisite need of DMSO in HepaRG cultures to maintain differentiation (for example, baseline metabolism, proportions of hepatocytes vs. cholangiocytes), while enabling further hepatic receptor pathway activation (for example, PXR and CAR) in response to chemical exposure. 48 hours after plating, the culture medium was replaced with HepaRG Serum-Free Incudtion Media. Cells were exposed to each test chemical in duplicate and maintained in CO2 incubators for another 48 hours. Chemical plates were thawed to room temperature and 200x concentrations of treatment groups were prepared. 8-point conentration-reponse curves were made with the highest exposure at 100 uM, followed by half-log dilutions, all in 0.5% DMSO. Each test plate contained variouse controls, induction positive controls (1mM phenobarbital), cytotoxicity positive controls ([…] aflatoxin B1), vehicle controls (0.5% DMSO), and total lysis controls (0.5% DMSO). Cell morphology images were taken using an Essen IncuCyte FLR automated microscope, with six 96-well plates imaged in about 24 minutes. Images were captured and exported and JPEG files. Spent culture media was transfered to black-well plates for the LDH assay, and remaining media was sorted at -80 C for later use. Cells were treated with RLT buffer and frozen until shipped for gene expression analysis. Total RNA was isolated from the cell suspension in 75 uL of Buffer RLT (Qiagen, Germantown, MD 20874) by Quintiles/Expression Analysis (Durham, NC) using a custom isolation procedure. Total RNA from each plate well was transferred to a preamplification plate. Fluidigm's 96.96 Dynamic ArrayTM (Fluidigm, Amsterdam, the Netherlands) technology was used for gene expression analyses by quantitative reverse transcription polymerase chain reaction (qRT-PCR, performed by Quintiles/Expression Analysis, Durham, NC)89. Standard TaqManTM Assays (Applied Biosystems/ThermoFisher Scientific, Foster City, CA) were used to assess the expression of 93 genes selected based on their selectivity and sensitivity to important hepatic receptors known to be modulated by environmental chemicals; importance in human hepatocyte functionality; and hepatotoxicity. […]
`CCOc1ccc(C(C)(C)COCc2cccc(Oc3ccccc3)c2)cc1`: the call was inactive.
In the case of `CCCCCCCc1ccc(O)cc1`, the compound was classed as inactive.
In the case of `O=[N+]([O-])c1ccc(Cl)c(Cl)c1`, the outcome was inactive.
Under `CC(C)(C)OOC(C)(C)C` stands “inactive”; under `c1ccc(OP(Oc2ccccc2)Oc2ccccc2)cc1`, “inactive”; under `CC(Cc1ccc(OCC(=O)O)cc1)NCC(O)c1csc(C(F)(F)F)n1` (stereo not given), “inactive”.
With `c1ccc2c(c1)Nc1ccccc1S2`, the outcome was inactive.
The entry for `c1cc2c3c(cccc3c1)CC2` is “inactive”; for `O=C(O)C1C(C(=O)O)C2(Cl)C(Cl)=C(Cl)C1(Cl)C2(Cl)Cl` (stereo not given) it is “inactive”; for `Cc1cccc(N)c1` it is “inactive”.
Regarding `CCOC(=O)c1ccccc1C(=O)OCC`, the call was inactive.
The entry for `CSC(C)(C)C=NO` is “inactive”.
With `Nc1ccc2ccccc2c1`, the compound was classed as inactive.
As to `CCCN(CCC)c1c([N+](=O)[O-])cc(C(C)C)cc1[N+](=O)[O-]`, the outcome was inactive.
As for `O=[N+]([O-])c1ccccc1`, the compound was classed as inactive.
Under `CCOP(=S)(Oc1ccc([N+](=O)[O-])cc1)c1ccccc1` (stereo not given) stands “inactive”; under `c1nc[nH]n1`, “inactive”; under `CCNc1nc(Cl)nc(NC(C)(C)C)n1`, “inactive”.
Take `CCC1(c2ccccc2)C(=O)N=C(O)NC1=O` (stereo not given): the compound was called inactive.
Consider `O=C(O)C(Cl)Cl`, for which the compound was classed as inactive.
As for `ClC1=C(Cl)C2(Cl)C3C(Cl)C(Cl)CC3C1(Cl)C2(Cl)Cl` (stereo not given), the result was inactive.
As to `[N-]=[N+]=[N-]`, the outcome was inactive.
Under `Nc1cc2c3c(c1)C(c1ccccc1)=N[C@@H](NC(=O)c1cccnc1)C(=O)N3CC2` stands “inactive”; under `CCOP(=S)(OCC)SCSCC`, “inactive”; under `COCCOCCO`, “inactive”.
With `CCOS(=O)(=O)OCC`, the outcome was inactive.
With `ClC(Cl)(Cl)c1ccccc1`, the compound was classed as inactive.
With `Nc1ccc(Cl)cc1`, the outcome was inactive.
Under `O=P1(N(CCCl)CCCl)NCCCO1` (stereo not given) stands “inactive”.
As to `Cc1ccc([N+](=O)[O-])cc1C`, the compound was classed as inactive.
For the compound `ClC(Cl)c1ccccc1`, the outcome was inactive.
With `CCCCc1ccccc1`, the call was inactive.
The entry for `CN(C)C(=O)Cl` is “inactive”; for `CCCCN(CCCC)SN(C)C(=O)Oc1cccc2c1OC(C)(C)C2` it is “inactive”; for `Cc1ccc(O)cc1C` it is “inactive”.
On to `O=P(Oc1ccccc1)(Oc1ccccc1)Oc1ccccc1`, for which the compound was called inactive.
On to `OCC1CO1` (stereo not given), for which the compound was called inactive.
With `CC(C)(C)c1ccc(O)cc1`, the call was inactive.
Consider `CCCCN(CCCC)N=O`, for which the outcome was inactive.
Under `CCN(CC)c1ccccc1` stands “inactive”.
